# Most compounds without a hit are left out; they make up all but 1.5% or so of the library.
# MenB inh – inhibitors of Mycobacterium tuberculosis MenB enzyme; inhibition, % (test concentration not listed); MenB enzyme assay, absorbance read-out; 0.43% of 100,000 active; in the data active = inhibition above about 21%, passing the limit was not always enough
# Target sequence (P9WNP5 whole entry, looked up): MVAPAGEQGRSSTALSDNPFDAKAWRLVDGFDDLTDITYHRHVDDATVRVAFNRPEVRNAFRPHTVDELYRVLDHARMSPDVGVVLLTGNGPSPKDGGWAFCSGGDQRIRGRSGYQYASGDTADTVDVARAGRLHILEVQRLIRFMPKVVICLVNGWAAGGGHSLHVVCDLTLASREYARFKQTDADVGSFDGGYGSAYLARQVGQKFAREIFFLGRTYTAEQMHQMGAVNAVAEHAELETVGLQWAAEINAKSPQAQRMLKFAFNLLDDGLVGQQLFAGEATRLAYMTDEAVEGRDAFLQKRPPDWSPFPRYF
# PV pol inh – poliovirus RNA polymerase inhibition; P03300; poliovirus polymerase elongation, fluorescence polarization; hits give low values; % elongation, % (compound at 16.7 µg/mL); 0.66% of 150,000 active; in the data active = % elongation below about 90%
# Mtb MbtI inh – inhibitors of Mycobacterium tuberculosis siderophore enzyme MbtI; purified MbtI enzyme, fluorescence intensity read-out; inhibition, % (test concentration not listed); 0.89% of 100,000 active; AID 493033; in the data active = inhibition mostly above about 56%, no sharp cut-off; inactive = mostly below about 77%
# AID504770 – growth inhibitors of E. coli YBA685 in a screen for V. cholerae RctB (chromosome II replication) inhibitors. E. coli YBA685 rctB-dependent plasmid, OD600 growth, 3 h; hits give low values. z-score (test concentration not listed). 0.27% of 130,000 active. AID 504770; in the data active = z-score below about -2, passing the limit was not always enough
# An asterisk follows results filed as active; i = inactive; . = no result shown.
SMILES,MenB inh,PV pol inh,Mtb MbtI inh,AID504770
COc1ccc(-c2n[nH]c(=S)n2/N=C/c2ccccc2Br)cc1OC,-45,100,44,-0.15
O=c1[nH][nH]c(=S)n1C1Cc2ccccc2C1,-1,100,67*,-0.8
CC(C)=NNc1nc(Cl)c(C#N)c(Cl)c1Cl,-3,101,61*,-0.6
O=C(Cn1c(=O)oc2cc(Cl)ccc21)N1CCN(c2ccccc2)CC1,-16,99,11,-0.55
CCN1CCCC1CNCc1ccccn1 (stereo not given),-79,102,2,1.8
CCCCN(C)C(=O)CCC(=O)NNc1nc2ccccc2c2nc(C)nn12,.,81*,.,.
Cn1c(=O)c2sccc2n2c(CCC(=O)N3CCN(c4ncccn4)CC3)nnc12,8,101,2,-1.1
C[C@H]1c2cccc(O)c2C(O)=C2C(=O)[C@]3(O)C(O)=C(C(N)=O)C(=O)[C@@H](N(C)C)[C@@H]3[C@@H](O)[C@@H]21,5,99,-15,-0.25
O=c1c2ccccc2nc2ccccn12,-2,101,108,0.8
CC(C)NC(=S)NNc1ncc(C(F)(F)F)cc1Cl,-6,103,30,-0.1
O=C(O)Cn1c2c(c3ccccc31)CSc1ccc(Cl)cc1-2,-16,99,96*,-0.3
CCN(Cc1ccccc1)C(c1ccccn1)c1nnnn1C1CCCCC1 (stereo not given),34*,102,5,0.45
OC(COCC1CC=CCC1)CN(Cc1ccccc1)Cc1ccccc1 (stereo not given),-24,86*,.,-0.6
O=S1(=O)CCC(NC(=S)SCCOc2ccccc2)C1 (stereo not given),.,.,.,-3*
COC(=O)C(C#N)c1nc2ccccc2nc1Cl (stereo not given),-24,83*,0,-0.3
CCn1c(C(=O)NCCc2ccccc2)cc2sc(Cl)cc21,-16,100,-2,0.1
O=C(NCCc1ccccc1)C1CC(=O)N(CCc2ccccc2)C(=Nc2ccc(F)cc2)S1 (stereo not given),-9,101,-6,-0.15
O=C1CCCN2N=C(SCC(=O)NCc3ccco3)SC2=N1,-35,103,-9,1.7
c1ccc2[nH]c(SCCCN3CCCCC3)nc2c1,-19,99,8,-0.4
COc1ccccc1N1C(=O)NC(=O)/C(=C\C=C\c2ccco2)C1=O,-183,99,73*,-0.6
Cc1cccc(Nc2nc3nonc3nc2Cl)c1,-15,48*,.,0.65
CC(C)c1cccc(C(C)C)c1O,-9,100,-8,.
COC(=O)C1CSC(c2ccc(Cl)cc2)=CC1N(C)C (stereo not given),.,.,.,1.6
COc1cc(NC(=O)CCS(=O)(=O)c2ccc(Br)cc2)cc(OC)c1,.,102,.,.
CCN(CCO)C1CC(=O)N(c2ccccc2C)C1=O (stereo not given),5,99,100*,-0.75
SMILES,MenB inh,PV pol inh,Mtb MbtI inh,AID504770
NC(=O)CSc1c(-c2ccccc2)[nH]c2ccccc12,.,.,.,-1.1
Cc1ccc2oc(-c3ccc(C)c(NC(=O)C(C)(C)Oc4ccc(Cl)cc4)c3)nc2c1,.,103,.,.
C=CCn1c(C)cc(C(=O)CSC2=Nc3ccccc3C3CC=NN23)c1C (stereo not given),55*,102,4,-0.5
Cc1nnc(SCCn2c(N(C)Cc3ccccc3)nc3c2c(=O)n(C)c(=O)n3C)s1,.,.,.,1.6
CC(=O)NC1=CC(=O)c2nonc2C1=O,.,.,47,-9.2*
CCc1ccc(NC(=O)CSc2nc3n[nH]c(C)c3c(=N)n2-c2ccc(C)cc2)cc1,.,86*,.,.
Cc1ccc(OC(=O)c2ccno2)cc1,.,.,.,1.5
C=CCNC(=O)C1C2C=CC(C2)C1C(=O)OC(C)C (stereo not given),0,99,.,-0.1
N#Cc1ccc(C(=O)OC2CCCCC2=O)cc1 (stereo not given),1,102,11,0.75
O=C(O)c1cccc(NC(=O)c2ccccc2C(=O)O)c1,.,.,.,-0.4
CN(C)c1ccc(NC(=O)CSc2nc(N)cc(=O)[nH]2)cc1,28*,99,7,-0.05
CC1OS(=O)OC1(c1ccccc1)c1ccccc1 (stereo not given),-16,89*,.,-1.3
NC(=S)Cc1ccc(CC(N)=S)o1,-23,95,82*,0.15
